Bioassay records deposited in PubChem by The Scripps Research Institute Molecular Screening Center.
Sampled rows, rich in hits. Any-hit rate of the full collection: about 2.3%.
M1 antag = human M1 muscarinic receptor antagonists, primary screen, CHO-K1 cells, Fluo-8 calcium fluorescence, 1536-well | CHO-K1 hM1, ACh EC80 antagonist | inhibition, % at 3 µM | Muscarinic acetylcholine receptor M1 (Homo sapiens), P11229 | 1.3% of 360,000 active;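 active means percent inhibition above its own plate's cutoff, namely the mean of that plate's compound wells plus 3 SD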;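 further: peak over basal fluorescence ratio during 140 s after agonist addition; 0% = ACh EC80 plus DMSO and 100% = DMSO alone without agonist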
Target sequence (P11229 whole entry, looked up): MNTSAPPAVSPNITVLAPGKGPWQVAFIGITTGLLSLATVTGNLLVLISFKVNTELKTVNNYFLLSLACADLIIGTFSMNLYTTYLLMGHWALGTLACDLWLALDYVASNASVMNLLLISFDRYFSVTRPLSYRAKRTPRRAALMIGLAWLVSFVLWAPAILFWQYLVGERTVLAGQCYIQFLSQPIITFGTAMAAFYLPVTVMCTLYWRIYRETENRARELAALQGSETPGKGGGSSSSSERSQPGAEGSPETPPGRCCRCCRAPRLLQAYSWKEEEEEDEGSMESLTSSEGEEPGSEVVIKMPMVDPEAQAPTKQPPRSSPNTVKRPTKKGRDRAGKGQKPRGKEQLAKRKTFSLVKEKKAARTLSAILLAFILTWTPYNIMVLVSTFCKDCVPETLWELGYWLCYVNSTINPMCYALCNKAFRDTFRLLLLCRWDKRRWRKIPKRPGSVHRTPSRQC
CHO-K1 Ca PAM = nonselective calcium activators in parental CHO-K1 cells, primary screen, counter-screen for M1 PAM project, cell-based, Fluo-8 calcium fluorescence, full deck, 1536-well; ATP EC20; 0% at ATP EC20, 100% at ATP max; activation, % at 3 µM; 0.02% of 360,000 active;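 active means activation above the run cutoff, the mean activation of all test compounds plus 3 SD, cut at about 40% in these data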;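 further: peak over basal fluorescence ratio in a 140 s read after ATP addition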
M1 ag = human M1 muscarinic receptor agonists, primary screen, Fluo-8 calcium fluorescence, CHO-K1 cells, HTS. 0.33% of 360,000 active. CHO-K1 hM1, agonist mode; 0% DMSO, 100% acetylcholine EC100. AID 588814, 2011. activation, % at 3 µM. Muscarinic acetylcholine receptor M1 (Homo sapiens), P11229;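 active means activation above the run's mean compound activation plus 3 SD, cut at about 16% in these data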;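 further: peak over basal fluorescence ratio within a 140 s kinetic read after compound addition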
CHO-K1 Ca antag = M1 antagonist counterscreen hit in parental CHO-K1 cells; ATP-induced calcium, Fluo-8 fluorescence; inhibition, % at 3 µM; 0.6% of 360,000 active; AID 602250;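 active means inhibition above a per-plate cutoff, the plate's mean sample inhibition plus 3 SD, cut at about 24% in these data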;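 further: 0% = DMSO plus EC80 ATP and 100% = DMSO alone without ATP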
M1 PAM = human M1 muscarinic receptor positive allosteric modulators, primary screen, CHO-K1 cells, Fluo-8 calcium fluorescence, 1536-well; CHO-K1 hM1, ACh EC20; 0% = ACh EC20, 100% = maximal ACh; activation, % at 3 µM; 0.088% of 360,000 active; AID 588819, 2011; in the data active means activation above about 19%, passing the limit was not always enough
CHO-K1 Ca ag = counter-screen for M1 agonists: effect in parental CHO-K1 cells; Fluo-8 calcium fluorescence; scaled to maximal ATP response, vehicle zero; 0.48% of 360,000 active; activation, % at 3 µM; in the data active means activation above about 15%;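 further: untransfected CHO-K1 host cells lacking M1 receptor as counterscreen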
* marks the source's active call; other numbers are inactive results; nt = no result given.

SMILES	M1 antag	CHO-K1 Ca PAM	M1 ag	CHO-K1 Ca antag	M1 PAM	CHO-K1 Ca ag
CC1CCCC(NC(=O)COC(=O)/C=C/c2ccc(S(=O)(=O)N3CCOCC3)cc2)C1C (stereo not drawn)	-16	3	-1	3	7	19*
Cc1ccc(S(=O)(=O)n2cnc3cc([N+](=O)[O-])ccc32)c(C)c1C	13	-9	-1	25*	-8	0
c1ccc(CCNCCOc2ccccc2)cc1	-21	2	6	6	12	15*
CCN(CC#CCC1(O)c2ccccc2-c2ccccc21)C(C)C	71*	2	-6	1	-22	0
Nc1[nH]n2c(=O)cc(-c3ccccc3)nc2c1N=Nc1ccc(S(N)(=O)=O)cc1	0	-6	-3	25*	12	-1
OCC1(CCOc2ccccc2)CCN(CC2=Cc3cc(Cl)ccc3OC2)CC1	39*	10	3	-1	-13	3
O=C1C(=C2CCc3ccccc32)Cc2ccccc21	-17	-5	-6	-7	6	0
CC(C)(C)c1ccc(CC(=O)N2CCC2(C)C(=O)O)cc1 (stereo not drawn)	-13	5	-1	-7	8	0
C[C@@H]1CN([C@@H](C)CO)C(=O)c2cc(Br)cnc2O[C@H]1CN(C)C(=O)CN1CCOCC1	-10	13	-2	-9	-1	0
OC(c1ccc(F)cc1)c1nc(-c2cccc(F)c2)cs1 (stereo not drawn)	-1	26	-6	-23	-2	0
O=C(Nc1ccccc1N1CCOCC1)c1ccc(Cl)c(S(=O)(=O)NCc2ccco2)c1	0	8	-8	0	-1	17*
CCOc1cccc(CN2CCC(Oc3ccc(C(=O)N4CCCC4)cc3)CC2)c1	49*	3	-5	-11	-23	1
COc1ccc(NC(=O)C2(C)Cc3c(-c4ccc(N(C)C)cc4)ccnc3O2)cn1 (stereo not drawn)	-11	-5	1	4	14	-1
Fc1ccccc1C1c2[nH]c3ccccc3c2CCN1Cc1cccn1-c1ncccn1 (stereo not drawn)	13	0	-8	7	-15	4
O=C(NCc1ccc2c(c1)OCO2)C1CCCN(S(=O)(=O)c2cccnc2)C1 (stereo not drawn)	-6	-9	0	48*	12	0
COC(=O)CSc1nnc2n(-c3ccc(OC)cc3)c(=O)c3c4c(sc3n12)CCCCC4	5	-2	-4	24*	1	-1
CC(=O)Nc1sc2c(c1C(c1ccccn1)N1CCN(C)CC1)CCCC2 (stereo not drawn)	48*	-7	-5	1	-21	0
CCOC(=O)[C@]12CCCC=C1N(Cc1ccc3c(c1)OCO3)C(=O)[C@H](CC(=O)N1CCCCC1)C2	nt	13	nt	-16	nt	2
O=C(NCc1ccco1)Nc1ccc([N+](=O)[O-])cc1	8	13	-1	-19	-8	6
CCCC(=O)Nc1ccccc1-c1nnc(SC)[nH]c1=O	1	5	-1	28*	7	0
CC(C)(C)c1ccc(C(=O)N2CCC2(C)C(=O)NS(=O)(=O)c2ccccc2Cl)cc1 (stereo not drawn)	-9	6	-2	-7	5	0
CCc1nc2ccc(C(=O)N3CCN(C(=O)c4ccco4)CC3)cn2c1N(CCC(C)C)CCN(C)C	14	-14	-1	12	-4	0
c1ccc(-c2c[n+]3c(n2-c2ccccc2)SCC3)cc1	-4	17	-9	-6	0	0
O=C(C[C@H]1C[C@@H]2c3cc(NC(=O)c4cccnc4)ccc3O[C@@H]2[C@H](CO)O1)NCc1ccncc1	-3	5	-2	6	-2	0
Cc1cc(/C=N/n2cnnc2)c(C)n1-c1ccc(OCc2ccc(Cl)cc2Cl)cc1	37	-4	-1	43*	-15	8
SMILES	M1 antag	CHO-K1 Ca PAM	M1 ag	CHO-K1 Ca antag	M1 PAM	CHO-K1 Ca ag
CNC[C@H]1OCc2ccccc2-c2ccccc2C(=O)N([C@@H](C)CO)C[C@H]1C	-6	-6	7	-13	13	-1
COc1cc(/C=C2\CC/C(=C\c3ccc(OCCO)c(OC)c3)C2=O)ccc1OCCO	16	4	32*	18	-16	31*
CCOc1ccc(S(=O)(=O)NCc2ccncc2)cc1	17	-2	1	15	-6	7
O=C(Nc1nccs1)c1cnc2sccn2c1=O	-13	-7	0	9	7	0
O=C(c1ccccc1)c1ccc(OCC(O)CNCc2ccc(Cl)cc2)cc1 (stereo not drawn)	2	8	2	1	2	18*
CC1CCCCN1CC(=O)Nc1ccccc1Sc1ccccc1 (stereo not drawn)	27*	25	-8	-14	-25	2
COc1ccc(COCC(O)CN2CCC(C(N)=O)CC2)cc1OC (stereo not drawn)	-6	17	-5	10	10	19*
COc1ccc(CCNC(=O)C(=O)NCC2CCCN2S(=O)(=O)c2ccc(OC)cc2)cc1 (stereo not drawn)	27*	0	1	2	-11	12
O=C(c1cc(C2CC2)nn1-c1ccccc1)N1CCN(c2ccccc2O)CC1	5	7	-2	-6	0	2
CN(C)c1ccc(/C=C2\Oc3ccc(C#Cc4cccc(N)c4)cc3C2=O)cc1	35*	-13	29*	2	-18	10
CCOc1ccccc1C(=O)NC1CC2CCCC(C1)N2Cc1ccc(C)cc1 (stereo not drawn)	43*	1	-9	-4	-24	0
CN(C)CCOC(=O)C1(c2ccccc2)CCCC1	100*	13	-5	-4	-23	1
CC(C)C[C@@H]1Cc2[nH]c(=S)[nH]c(=O)c2[C@H](CCc2ccccc2)O1	nt	29	nt	-19	nt	1
CCCS(=O)(=O)NC(=O)C1(C)CCN(C(=O)c2ccc(OC)cc2OC)C1 (stereo not drawn)	-10	9	-1	-5	5	1
CNC(=O)CSc1nnnn1CCCOC	43*	17	-3	-11	0	1
